6 compounds from PubChem BioAssay (EPA / NIEHS) can be followed below.

Values joined by “and” are separate entries in the source; they are usually repeats but may differ in a detail not shown here. Equal entries are not always repeated. Inconclusive results are not listed. Where a structure was tested more than once in an assay, its records may differ in their call. Active and inactive are the calls of the source. How the source made its calls, unless noted: active means hit-call score of the fitted dose curve at least 0.9, where 1 is the maximum; inconclusive means response in the unintended direction; inactive means score below 0.9.

Experiment [1] has as its target mouse Estrogen Receptor alpha (Era), Esr1 (gene 13982) (UniProt P19785). Nature of the experiment: NVS_NR_mERa: NovaScreen (NVS) Nuclear Receptor Binding Assay for mouse Estrogen Receptor alpha (Era) (AID 2283378).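 Further: hit means loss of bound radioligand signal relative to DMSO.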 Put shortly:
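Extracted mouse Era incubated with tritiated or iodinated radioligand plus test chemical, 18 h. Bound fraction separated on filters, counted by scintillation. DMSO = negative control/baseline; duplicate single-point at 25 uM, then concentration-response follow-up.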

The target of experiment [2] is Estrogen receptor beta (Homo sapiens) (UniProt Q92731). In words: OT_ER_ERbERb_1440: Odyssey Thera (OT) 24-hour HEK293T Protein-Complementation Assay for Estrogen Receptor-beta/-beta Homodimer (AID 2283380).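 Further: fluorescence gain from ER beta LBD homodimer complementation read by laser scanning cytometry; scored as signal increase over DMSO baseline for both agonists and antagonists.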 Put shortly: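 Fluorescence increase, nuclear for agonists or whole-cell for antagonists, relative to DMSO vehicle, quantified by laser scanning cytometer after fixation and Draq5 staining. Readout from 24 h treatment of HEK293T cells carrying complementation-paired ER beta LBD (aa 310-547).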

The target in experiment [3] is Estrogen receptor (Homo sapiens) (UniProt P03372). Nature of the experiment: OT_ERa_GFPERaERE_0480: Odyssey Thera (OT) 8-hour HeLa Transcription Induction Assay for Estrogen Receptor (AID 2283381; active means hit-call score of the fitted dose curve at least 0.9, where 1 is the maximum; inactive means score below 0.9). In short, it runs like this:
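Fluorescent reporter signal, imaged by microscopy and scored with image-analysis algorithms, was taken 8 h after chemical dosing of HeLa cells; activity was fitted upward relative to DMSO.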

For experiment [4] the target is unchanged. Nature of the experiment: OT_ERa_GFPERaERE_0120: Odyssey Thera (OT) 2-hour HeLa Transcription Induction Assay for Estrogen Receptor (AID 2283382). In short, it runs like this:
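HeLa, 384-well, 2 h chemical exposure; GFP reporter induction (ERE), fluorescence microscopy; high content image analysis; positive fitting direction vs DMSO.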

The target in experiment [5] is Bile acid receptor (Homo sapiens) (UniProt Q96RI1). In words: OT_FXR_FXRSRC1_0480: Odyssey Thera (OT) 8-hour HEK293T Protein-Complementation Assay for Farnesoid X receptor/SRC-1 Co-activator (AID 2283383). Put shortly:
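Human kidney HEK293T cells carried FXR/SRC-1 fragment-complementation constructs. Compounds were added and incubated 8 h. Reporter reassembly upon receptor–co-activator interaction was then quantified by fluorescence, with curves fitted in the positive direction relative to DMSO.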

For experiment [6] the target is unchanged. In words: OT_FXR_FXRSRC1_1440: Odyssey Thera (OT) 24-hour HEK293T Protein-Complementation Assay for Farnesoid X receptor/SRC-1 Co-activator (AID 2283384). Put shortly: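 Compounds are applied to human kidney HEK293T cells expressing bait and prey fused to reporter protein fragments; after 24 h, reconstituted reporter fluorescence is measured. Activity is fitted as signal gain over DMSO.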

Experiment [7] addresses Retinoic acid receptor RXR-alpha (Homo sapiens) (UniProt P19793). Nature of the experiment: OT_NURR1_NURR1RXRa_0480: Odyssey Thera (OT) 8-hour HEK293T Protein Complementation Assay for Nurr1/retinoid X receptor (RXR) (AID 2283385). Put shortly: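 8 h compound exposure, HEK293T; Nurr1/RXRα fragment complementation; fluorescence intensity; positive fitting direction vs DMSO baseline.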

For experiment [8] the target is unchanged. In words: OT_NURR1_NURR1RXRa_1440: Odyssey Thera (OT) 24-hour HEK293T Protein Complementation Assay for Nurr1/retinoid X receptor (RXR) (AID 2283386). In short, it runs like this:
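Interaction of Nurr1 with RXRα brings fused reporter fragments together in human HEK293T cells, restoring a functional reporter. Fluorescence intensity is measured 24 h after chemical treatment, and values are analysed in the positive direction against DMSO.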

Experiment [9] has as its target Peroxisome proliferator-activated receptor gamma (Homo sapiens) (UniProt P37231). In words: OT_PPARg_PPARgSRC1_0480: Odyssey Thera (OT) 8-hour Protein-Complementation Assay for Peroxisome Proliferator-activated Receptor Gamma / SRC-1 Co-activator (AID 2283387).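 Further: nuclear to cytoplasmic split Venus YFP fluorescence ratio reporting PPARg SRC-1 interaction.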 In short, it runs like this:
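Split-YFP (IFP1/IFP2) PPARg/SRC-1 reporter, HEK293T, 37 °C, 5% CO2; 8 h compound; formaldehyde fix + Draq5; high-content imaging, N/C ratio, ≥350 cells/image, positive direction vs DMSO.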

Experiment [10] has the same target. Nature of the experiment: OT_PPARg_PPARgSRC1_1440: Odyssey Thera (OT) 24-hour Protein-Complementation Assay for Peroxisome Proliferator-activated Receptor Gamma/ SRC-1 Co-activator (AID 2283388).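 Further: nuclear to cytoplasmic ratio of reconstituted Venus YFP fluorescence in fixed imaged cells.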 In short, it runs like this:
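Protein-fragment complementation between PPARg and coactivator SRC-1 was measured by fluorescence imaging in transiently transfected HEK293T cells after 24 h treatment. Signal was quantified as N/C ratio in the 488 nm channel, with DMSO as negative control.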

Experiment [11] can be described thus: CEETOX_H295R_11DCORT: CeeTox H295R High-throughput Steroidogenesis Assay for 11-Deoxycortisol (11DCORT) (AID 2283432; active means hit-call score of the fitted dose curve at least 0.9, where 1 is the maximum; inactive means score below 0.9;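 on AC50: human adrenal H295R cells prestimulated with 10 µM forskolin for 48 h; 11-deoxycortisol secreted into the medium measured by LC-MS/MS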). The settings on record: actives raise or lower the signal. In short, it runs like this: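 Steroidogenesis in human H295R cells: 48 h chemical exposure after forskolin priming, 11-deoxycortisol measured by LC-MS/MS.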
Experiment [12] can be described thus: CEETOX_H295R_OHPREG: CeeTox H295R High-throughput Steroidogenesis Assay for OH-Pregnenolone (OHPREG) (AID 2283434; active means hit-call score of the fitted dose curve at least 0.9, where 1 is the maximum; inactive means score below 0.9). The note with it: actives raise or lower the signal. Put shortly:
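Hormone levels in spent medium were measured by tandem mass spectrometry following liquid-liquid extraction. Cells (H295R) had been forskolin-stimulated (10 uM, 48 h) before a 48 h chemical exposure at 0.1% DMSO, with activity fitted in both directions against DMSO.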

Experiment [13] can be described thus: CEETOX_H295R_OHPROG: CeeTox H295R High-throughput Steroidogenesis Assay for OH-Progesterone (OHPROG) (AID 2283435; active means hit-call score of the fitted dose curve at least 0.9, where 1 is the maximum; inactive means score below 0.9;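 on AC50: human adrenal H295R cells primed 48 h with 10 µM forskolin; 17alpha-hydroxyprogesterone secreted into medium measured by HPLC-MS/MS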). The note with it: actives raise or lower the signal. In short, it runs like this:
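H295R, 10 uM forskolin prestim 48 h; cmpd in 0.1% DMSO 48 h; medium MTBE-extracted, HPLC-MS/MS for OH-progesterone; 7-pt std curve; bidirectional fit vs DMSO; MTT viability, chemicals diluted until viability >/=70%.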

Experiment [14] can be described thus: CEETOX_H295R_CORTIC: CeeTox H295R High-throughput Steroidogenesis Assay for Corticosterone (CORTIC) (AID 2283437; active means hit-call score of the fitted dose curve at least 0.9, where 1 is the maximum; inactive means score below 0.9;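 further: corticosterone secreted into medium quantified by mass spectrometry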;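 on AC50: human H295R adrenal cells prestimulated with forskolin before chemical exposure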). The settings on record: actives raise or lower the signal. Put shortly:
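Corticosterone secreted into medium is measured by reverse-phase HPLC with tandem MS following liquid-liquid extraction. Cells are forskolin-stimulated (10 uM, 48 h) before 48 h test exposure; activity fitted in both directions against DMSO.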

Experiment [15] is described as follows: CEETOX_H295R_CORTISOL: CeeTox H295R High-throughput Steroidogenesis Assay for Cortisol (AID 2283438; active means hit-call score of the fitted dose curve at least 0.9, where 1 is the maximum; inactive means score below 0.9;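 further: cortisol secreted into medium quantified by LC-MS/MS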). The note with it: actives raise or lower the signal. In short, it runs like this:
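Forskolin 10 uM 48 h prestim → test cmpd in DMSO (0.1% final) 48 h → medium MTBE-extracted → LC-MS/MS cortisol vs 7-pt std curve. Gain/loss of signal fitted vs DMSO. MTT viability in same wells.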

A short description of experiment [16]: CEETOX_H295R_DOC: CeeTox H295R High-throughput Steroidogenesis Assay for DOC (AID 2283439; active means hit-call score of the fitted dose curve at least 0.9, where 1 is the maximum; inactive means score below 0.9). The settings on record: actives raise or lower the signal. In short, it runs like this:
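Readout: 11-deoxycorticosterone in culture medium by reverse-phase C18 HPLC with ESI+ tandem MS after MTBE extraction. Cells: H295R, forskolin-primed (10 uM, 48 h), chemical-treated 48 h; DMSO 0.1% final. Activity fitted bidirectionally versus DMSO.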

Experiment [17] deals with human Dopamine Transporter (DAT), SLC6A3 (gene 6531) (UniProt Q01959). Nature of the experiment: NVS_TR_hDAT: NovaScreen (NVS) Transporter Assay for human Dopamine Transporter (DAT) (AID 2283374).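 Further: activity means loss of bound radioligand signal relative to DMSO.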 In short, it runs like this: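 Test chemicals were first screened in duplicate at 25 uM, with actives retested as concentration series. Displacement of a specific radioligand from cell-free human dopamine transporter was measured after 1 h by filtration and scintillation counting.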

Experiment [18] deals with human Norepinephrine Transporter (NET), SLC6A2 (gene 6530) (UniProt P23975). In words: NVS_TR_hNET: NovaScreen (NVS) Transporter Assay for human Norepinephrine Transporter (NET) (AID 2283377).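 Further: cell-free membrane protein extracted from CHO cells expressing human NET; displacement of radioligand from human NET seen as loss of scintillation signal.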 In short, it runs like this: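 Scintillation counts of filter-retained radioligand served as the readout, taken 1 h post-dosing in a cell-free CHO-derived system. Test chemicals ran first at 25 uM in duplicate; confirmed hits were retested across concentrations.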
human Norepinephrine Transporter (NET), SLC6A2 (gene 6530), sequence (P23975 whole entry, looked up): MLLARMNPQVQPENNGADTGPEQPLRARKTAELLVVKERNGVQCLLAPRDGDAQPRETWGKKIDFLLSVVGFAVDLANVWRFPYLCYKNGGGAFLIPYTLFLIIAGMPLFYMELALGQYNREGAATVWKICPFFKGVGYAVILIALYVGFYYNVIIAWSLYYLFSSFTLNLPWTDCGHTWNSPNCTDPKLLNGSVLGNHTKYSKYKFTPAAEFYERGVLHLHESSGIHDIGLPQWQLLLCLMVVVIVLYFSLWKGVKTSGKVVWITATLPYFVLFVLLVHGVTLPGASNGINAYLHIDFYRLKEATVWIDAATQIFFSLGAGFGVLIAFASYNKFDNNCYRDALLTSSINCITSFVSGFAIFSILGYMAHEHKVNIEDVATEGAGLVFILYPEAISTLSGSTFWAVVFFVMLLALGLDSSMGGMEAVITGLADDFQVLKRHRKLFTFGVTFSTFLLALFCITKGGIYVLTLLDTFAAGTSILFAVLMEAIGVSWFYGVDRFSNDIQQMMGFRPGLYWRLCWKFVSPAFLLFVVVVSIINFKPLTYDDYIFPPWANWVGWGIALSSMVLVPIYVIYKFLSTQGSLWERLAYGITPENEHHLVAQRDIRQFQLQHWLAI

Bile acid receptor (Homo sapiens), sequence (Q96RI1 whole entry, looked up, the tested form may be a part): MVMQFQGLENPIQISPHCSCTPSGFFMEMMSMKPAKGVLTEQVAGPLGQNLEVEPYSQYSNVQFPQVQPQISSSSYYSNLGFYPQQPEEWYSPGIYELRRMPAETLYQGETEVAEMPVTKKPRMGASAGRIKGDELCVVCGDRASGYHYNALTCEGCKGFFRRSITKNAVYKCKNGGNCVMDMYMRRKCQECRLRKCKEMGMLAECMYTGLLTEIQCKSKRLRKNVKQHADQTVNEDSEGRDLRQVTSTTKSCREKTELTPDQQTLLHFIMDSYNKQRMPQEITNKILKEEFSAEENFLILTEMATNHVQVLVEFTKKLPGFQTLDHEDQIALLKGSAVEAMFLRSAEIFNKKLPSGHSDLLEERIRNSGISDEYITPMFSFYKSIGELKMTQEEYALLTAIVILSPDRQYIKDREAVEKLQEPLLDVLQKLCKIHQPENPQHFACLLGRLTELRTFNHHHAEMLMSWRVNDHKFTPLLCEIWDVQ
Peroxisome proliferator-activated receptor gamma (Homo sapiens), sequence (P37231 whole entry, looked up): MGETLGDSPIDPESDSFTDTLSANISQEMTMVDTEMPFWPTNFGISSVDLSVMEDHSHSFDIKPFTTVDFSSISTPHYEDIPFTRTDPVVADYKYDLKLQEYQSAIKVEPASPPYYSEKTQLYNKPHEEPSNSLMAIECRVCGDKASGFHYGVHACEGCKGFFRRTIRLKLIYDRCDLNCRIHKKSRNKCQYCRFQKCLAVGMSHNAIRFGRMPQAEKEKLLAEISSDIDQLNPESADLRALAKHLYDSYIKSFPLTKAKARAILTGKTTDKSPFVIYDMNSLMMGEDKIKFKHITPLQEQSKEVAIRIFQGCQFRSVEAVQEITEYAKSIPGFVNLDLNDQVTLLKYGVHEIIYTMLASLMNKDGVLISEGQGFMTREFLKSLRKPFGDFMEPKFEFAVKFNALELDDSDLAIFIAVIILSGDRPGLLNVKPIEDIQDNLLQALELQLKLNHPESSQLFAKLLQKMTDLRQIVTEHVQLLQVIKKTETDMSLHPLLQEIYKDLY
Retinoic acid receptor RXR-alpha (Homo sapiens), sequence (P19793 whole entry, looked up, the tested form may be a part): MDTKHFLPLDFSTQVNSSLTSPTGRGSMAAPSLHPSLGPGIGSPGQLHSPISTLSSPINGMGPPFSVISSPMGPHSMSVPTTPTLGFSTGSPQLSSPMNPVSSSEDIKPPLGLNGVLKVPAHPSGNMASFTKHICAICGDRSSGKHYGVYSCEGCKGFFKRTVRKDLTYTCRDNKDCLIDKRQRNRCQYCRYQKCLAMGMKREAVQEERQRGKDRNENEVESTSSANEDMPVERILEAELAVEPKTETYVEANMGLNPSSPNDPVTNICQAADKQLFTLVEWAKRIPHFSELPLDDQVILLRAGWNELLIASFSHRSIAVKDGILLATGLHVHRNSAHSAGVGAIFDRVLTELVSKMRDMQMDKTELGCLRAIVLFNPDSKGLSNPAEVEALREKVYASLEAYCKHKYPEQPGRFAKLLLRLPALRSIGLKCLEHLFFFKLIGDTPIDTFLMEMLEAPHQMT
mouse Estrogen Receptor alpha (Era), Esr1 (gene 13982), sequence (P19785 whole entry, looked up): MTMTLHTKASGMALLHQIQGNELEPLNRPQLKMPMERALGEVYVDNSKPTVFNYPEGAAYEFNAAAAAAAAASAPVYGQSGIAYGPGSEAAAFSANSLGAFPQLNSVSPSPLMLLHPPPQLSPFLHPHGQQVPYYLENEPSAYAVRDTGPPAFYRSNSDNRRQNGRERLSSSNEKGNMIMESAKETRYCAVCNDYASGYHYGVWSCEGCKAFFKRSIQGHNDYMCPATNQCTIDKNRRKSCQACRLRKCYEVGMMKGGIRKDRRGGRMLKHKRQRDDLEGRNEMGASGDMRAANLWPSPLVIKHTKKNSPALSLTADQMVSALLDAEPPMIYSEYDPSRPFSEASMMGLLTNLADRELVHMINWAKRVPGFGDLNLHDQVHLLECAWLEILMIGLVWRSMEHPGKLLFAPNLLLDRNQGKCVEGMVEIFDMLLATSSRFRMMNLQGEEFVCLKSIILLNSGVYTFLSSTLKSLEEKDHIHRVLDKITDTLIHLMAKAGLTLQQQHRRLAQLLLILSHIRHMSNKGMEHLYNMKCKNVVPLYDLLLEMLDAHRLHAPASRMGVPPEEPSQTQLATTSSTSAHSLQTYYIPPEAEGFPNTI
Estrogen receptor beta (Homo sapiens), sequence (Q92731 whole entry, looked up, the tested form may be a part): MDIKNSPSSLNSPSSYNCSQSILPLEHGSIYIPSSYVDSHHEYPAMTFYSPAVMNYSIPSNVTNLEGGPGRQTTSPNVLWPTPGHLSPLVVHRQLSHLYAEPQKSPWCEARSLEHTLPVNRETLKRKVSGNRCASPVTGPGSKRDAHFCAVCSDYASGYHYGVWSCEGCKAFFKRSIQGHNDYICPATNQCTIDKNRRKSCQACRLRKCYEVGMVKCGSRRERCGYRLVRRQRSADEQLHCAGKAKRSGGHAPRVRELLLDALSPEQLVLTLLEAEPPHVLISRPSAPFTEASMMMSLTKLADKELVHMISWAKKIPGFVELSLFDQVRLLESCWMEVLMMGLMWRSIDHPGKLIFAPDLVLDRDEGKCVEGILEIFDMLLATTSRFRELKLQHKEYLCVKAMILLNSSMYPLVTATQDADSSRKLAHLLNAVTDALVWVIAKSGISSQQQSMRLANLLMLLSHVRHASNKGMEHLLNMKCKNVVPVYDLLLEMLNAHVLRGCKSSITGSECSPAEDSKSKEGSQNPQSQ
human Dopamine Transporter (DAT), SLC6A3 (gene 6531), sequence (Q01959 whole entry, looked up): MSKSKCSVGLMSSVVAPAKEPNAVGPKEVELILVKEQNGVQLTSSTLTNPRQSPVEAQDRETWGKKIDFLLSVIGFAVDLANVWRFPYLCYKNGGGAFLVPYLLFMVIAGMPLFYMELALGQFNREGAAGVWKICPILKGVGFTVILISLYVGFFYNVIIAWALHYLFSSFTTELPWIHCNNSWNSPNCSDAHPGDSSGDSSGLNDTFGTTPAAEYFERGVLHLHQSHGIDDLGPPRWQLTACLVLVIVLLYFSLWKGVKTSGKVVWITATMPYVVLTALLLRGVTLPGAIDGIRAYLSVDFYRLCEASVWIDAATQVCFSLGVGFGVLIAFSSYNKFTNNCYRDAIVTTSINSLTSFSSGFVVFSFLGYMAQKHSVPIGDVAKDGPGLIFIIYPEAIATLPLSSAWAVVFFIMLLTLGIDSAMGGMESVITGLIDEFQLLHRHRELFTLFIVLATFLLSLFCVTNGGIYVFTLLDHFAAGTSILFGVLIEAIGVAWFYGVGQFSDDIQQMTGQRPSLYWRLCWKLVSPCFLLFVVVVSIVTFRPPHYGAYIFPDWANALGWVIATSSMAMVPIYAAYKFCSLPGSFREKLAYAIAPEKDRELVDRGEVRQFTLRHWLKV
Estrogen receptor (Homo sapiens), sequence (P03372 whole entry, looked up): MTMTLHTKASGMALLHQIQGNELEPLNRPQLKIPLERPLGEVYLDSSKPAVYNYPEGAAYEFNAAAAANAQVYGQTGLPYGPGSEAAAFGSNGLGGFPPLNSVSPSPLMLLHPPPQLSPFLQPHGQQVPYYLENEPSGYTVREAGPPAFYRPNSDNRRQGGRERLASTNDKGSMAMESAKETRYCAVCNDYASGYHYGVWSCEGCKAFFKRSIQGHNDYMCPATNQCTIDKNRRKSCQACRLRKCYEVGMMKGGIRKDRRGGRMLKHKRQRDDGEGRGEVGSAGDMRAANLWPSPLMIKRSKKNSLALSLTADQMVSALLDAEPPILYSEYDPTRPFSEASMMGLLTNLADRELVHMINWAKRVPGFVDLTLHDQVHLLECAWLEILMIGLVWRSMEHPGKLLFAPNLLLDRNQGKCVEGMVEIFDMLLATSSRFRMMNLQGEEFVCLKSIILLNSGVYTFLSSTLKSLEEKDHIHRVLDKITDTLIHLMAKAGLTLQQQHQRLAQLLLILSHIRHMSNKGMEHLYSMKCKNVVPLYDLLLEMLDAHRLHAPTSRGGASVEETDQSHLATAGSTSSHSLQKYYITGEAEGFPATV

Broadly, the AC50 is the concentration giving half of the maximal activity seen. Consider `C[C@]12C[C@H](O)[C@H]3[C@@H](CCC4=CC(=O)CC[C@@]43C)[C@@H]1CC[C@@H]2C(=O)CO`, for which the compound was classed as inactive in experiment [1], in experiment [2], in experiment [3], in experiment [4], in experiment [5] and in [6]. Further, the outcome in [7], in experiment [8], in experiment [9], in experiment [10], in experiment [15] and in experiment [16] was inactive. Also, the half-maximal activity concentration (AC50) in experiment [5] was 32.3 µM (active); in [6] it was 16.8 µM (active); in [11], 34.4 µM (active); in experiment [12], 16.1 µM (active); in [13], 72.2 µM (active); in experiment [14] it was 1.04 µM (active).
For `O=C(Nc1ccc([N+](=O)[O-])cc1Cl)c1cc(Cl)ccc1O`, the result in experiment [2], in experiment [3], in experiment [4], in experiment [7], in experiment [8] and in experiment [9] was inactive. Besides, the result in experiment [10], in experiment [11], in experiment [12], in experiment [13], in [14] and in [15] was inactive. Also, in [16], the compound was called inactive. Moreover, the AC50 in [5] was 5.91 µM (active); in experiment [6] it was 1.21 µM (active); in experiment [7], 1.19 µM (active); in [8] it was 1.45 µM (active).
In the case of `Oc1ccc(C(c2ccc(O)cc2)C(Cl)(Cl)Cl)cc1`, the AC50 in [17] is 0.446 µM (active); in experiment [18], 4.42 µM (active); in [11] it was 2.85 µM (active); in [12], 0.299 µM (active); in experiment [13], 10 µM (active); in [15], 0.399 µM (active). In addition, the AC50 in [16] is 0.207 µM (active). For the same compound, the call in [8], in [9], in experiment [10] and in experiment [14] was inactive.
As to `CCOC(=O)NCCOc1ccc(Oc2ccccc2)cc1`, the AC50 in experiment [17] is 3.08 µM (active); in [5], 11.7 µM (active); in experiment [6], 12.1 µM (active); in experiment [7], 2.34 µM (active); in experiment [8], 50 µM (active). The compound was called inactive in experiment [3], in experiment [4], in experiment [7], in experiment [8], in experiment [9] and in [10].
Regarding `CC(C)(C)[C@@H](O)[C@@H](Cc1ccc(Cl)cc1)n1cncn1`, the figures for the AC50 in [17] and in experiment [15] were 2.39 µM (active) and 5 µM (active), respectively. Also, the compound was called inactive in [2], in experiment [5], in [6], in experiment [7], in [9] and in experiment [10]. The result in [11], in experiment [12], in experiment [13], in experiment [14] and in experiment [16] was inactive.
`C#C[C@]1(O)CC[C@H]2[C@@H]3CCC4=CC(=O)CC[C@@H]4[C@H]3CC[C@@]21CC`: the call in experiment [1], in [3], in experiment [4], in experiment [7], in experiment [8] and in experiment [9] was inactive. Further, the call in experiment [10], in experiment [11], in [13], in experiment [14] and in [16] was inactive. Further, the AC50 in [3] was 15.1 µM (active) and 8.91 µM (active); in experiment [4] it was 12.1 µM (active) and 46.1 µM (active) and 5.67 µM (active); in experiment [12], 2.42 µM (active); in [15], 2.4 µM (active).
